CHX counter – Cycloheximide Counterscreen for Small Molecule Inhibitors of Shiga Toxin. cell reporter, cycloheximide protein synthesis inhibition counterscreen. max response, %. 300,000 tested, 12% active. AID 2314, 2010; in the data active = max response mostly above about 13%, no sharp cut-off; inactive = mostly below about 14%; also: read at 38.3 µM for the half of the compounds with a filed dose
Shiga toxin inh – A qHTS for Small Molecule Inhibitors of Shiga Toxin; Vero cells, Shiga toxin protein synthesis inhibition reporter; inhibition, % at 38.7 µM; 290,000 tested, 9.2% active; in the data active = inhibition mostly above about 28%, no sharp cut-off; inactive = mostly below about 43%
Pf growth 48h – Primary qHTS for delayed death inhibitors of the malarial parasite plastid, 48 hour incubation. AID 504832, 2011. Potency, µM (titrated, usually from 28.7 µM), hits mostly inhibitors. 310,000 tested, 5.9% active. P. falciparum luciferase growth in erythrocytes, 48 h
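Compounds are pin-transferred into medium, infected erythrocytes (2% hematocrit, 0.1% parasitemia final) are added, and plates sit one parasite generation at 37 C in 5% CO2. Detection reagent is then added and luminescence measured.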
Pf growth 96h – Primary qHTS for delayed death inhibitors of the malarial parasite plastid, 96 hour incubation | Potency, µM (series often up to 28.7 µM), actives largely listed as inhibitors | 320,000 tested, 6.9% active | P. falciparum luciferase reporter growth, 96 h
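Luminescence readout: decreased luciferase signal marks inhibited growth of reporter-expressing P. falciparum in infected red cells (2% hematocrit, 0.05% parasitemia final), exposed to compound two generations (96 h, 37 C, 5% CO2).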
Lassa entry inh – qHTS for Inhibitors of binding or entry into cells for Lassa Virus; Lassa virus pseudotype entry inhibition, cell reporter; Potency, µM (titrated, usually from 37.9 µM), usual class: inhibitors; 300,000 tested, 1.2% active; AID 540256, 2011; calls by dose curve; tested in HEK293 cells; also: nearly all actives have a fitted effect of over 50% in size
Marburg entry inh – qHTS for inhibitors of binding or entry into cells for Marburg Virus. AID 540276, 2011. 300,000 tested, 1.8% active. Marburg virus pseudotyped entry inhibition, cell reporter. Potency, µM (highest dose often 37.8 µM), usual class: inhibitors; calls by dose curve; tested in HEK293 cells
Numbers stand for hits; n = inactive; u = inconclusive; x = no result given; + = active, no number; ! = a repeat was not active; [ ] = remark or other dose. In the library only some 19% were active in any assay of this set; here they are far more common. Unless noted, calls follow the shape of the dose curve; as a rule, active = well fitted inhibition curve with a large enough effect; inconclusive = small, poorly fitted or top-dose-only effect, or another doubt; inactive = no such curve, though single readings can be large or run the other way.

SMILES	CHX counter	Shiga toxin inh	Pf growth 48h	Pf growth 96h	Lassa entry inh	Marburg entry inh
CC(=O)c1cccc(N(CC(=O)Nc2ccc(F)cc2)S(C)(=O)=O)c1	11.3	41.4	n	n	n	n
CC(C)CSc1nnc2c3ccccc3n(C)c2n1	33.9	x	n	6.57µM	u	u
O=C(NCc1ccccc1)c1cccc(N2CCCS2(=O)=O)c1	x	x	x	x	n	x
Cc1cccc(N(C(=O)c2csnn2)C(C(=O)NCc2ccccc2)c2ccc(C)o2)c1 (stereo unspecified)	n	n	u	n	n	u
CC(C)(C)C1c2[nH]c3ccccc3c2CCN1Cc1cccc(OCCO)c1 (stereo unspecified)	11	n	n	u	u	u
COc1ccc(CC(=O)Nc2ccc(S(=O)(=O)N3CCCC3)cc2)cc1OC	x	x	x	x	u	n
CS(=O)(=O)N1N=C(c2ccc3nccnc3c2)CC1c1ccccc1 (stereo unspecified)	17	n	u	u	n	n
COc1ccc(CN(C)C(C)C(=O)Nc2ccc(S(=O)(=O)N3CCCC3)cc2)c(OC)c1OC (stereo unspecified)	n	n	7.4µM	4.1µM	x	x
Cc1ccc2nc(N3C(=O)CNC3=S)sc2c1	47	56	u	n	u	u
Cc1ccc2nc(Cl)c3cc(C(=O)NC4CCCCC4)sc3c2c1	x	x	x	x	n	u
Cc1ccc(CCNC(=O)c2ccc3c(c2)N(Cc2ccc(F)cc2)CCS3)cc1	x	x	x	x	n	n
Cn1c(NC(=O)CCc2ccccc2)cc(=O)n(C)c1=O	43	70	x	n	x	x
CC(C)c1nc2ccccn2c1NC1CCCCC1	n	n	n	n	n	n
Cc1cc(C(=O)Nc2ccccc2)c2ccccc2n1	n	n	n	13.1µM	x	x
CCOC(=O)c1ccc(N=Cc2c(O)n(-c3ccccc3F)c(=S)[nH]c2=O)cc1	n	n	n	n	n	u
COc1ccc(N2CC(NC(=O)/C=C\c3ccc4c(c3)OCO4)CC2=O)cc1 (stereo unspecified)	x	x	x	x	n	x
Nc1nc(SCc2c(Cl)cccc2Cl)n[nH]1	n	n	x	1.3µM	n	n
CCCCN1CC(O)=C(c2nc3ccccc3s2)C1=N	25	n	n	x	n	u
CC(=O)c1cccc(OCc2cc(C(=O)N(C)Cc3cnccn3)no2)c1	51	88	u	n	u	u
Cc1ccc(/C=C/C(=O)O)cc1S(=O)(=O)Nc1ccc(C(=O)O)cc1	n	n	n	n	x	x
Cc1ccc(NC(=O)c2ccccc2)cc1	33	109	n	n	u	u
CCc1cc(=O)[nH]c(SCCCF)n1	n	n	n	n	n	n
CC[C@@H](C)C(C(=O)N1CCN(C(=O)OC(C)(C)C)CC1)n1cc(-c2cn([C@@H](C)C(=O)N3CCN(C(=O)OC(C)(C)C)CC3)nn2)nn1 (stereo partly specified)	n	n	u	u	x	x
O=C(NC1CCCC1)C(c1ccccc1)N(C(=O)c1ccno1)c1ccccc1 (stereo unspecified)	n	n	n	7.38µM	u	n
CCOC(=O)c1c(C)[nH]c(C)c1S(=O)(=O)NCCCN1CCOCC1	n	n	n	u	x	x
SMILES	CHX counter	Shiga toxin inh	Pf growth 48h	Pf growth 96h	Lassa entry inh	Marburg entry inh
Cc1onc(-c2ccccc2)c1C(=O)Nc1ccncc1	n	n	n	n	n	n
COc1ccc(-n2c(C)cc(C(=O)CSc3nn4c(=O)c(C(C)(C)C)nnc4s3)c2C)cc1	n	n	u	x	u	u
Cc1cccc2c1NC1(CCCC1)CC2C (stereo unspecified)	n	n	n	u	x	x
CCCOC(=O)c1ccc(NC(=O)Cc2csc(C)n2)cc1	x	x	x	x	n	n
Cc1cc(C)nc(N/N=C/C2=C(N3CCOCC3)C(=C\c3ccc(Cl)cc3)/CC2)n1	n	n	u	n	n	n
O=C(CCl)NC(=O)NC12CC3CC(CC(C3)C1)C2	n	n	n	u	u	u
C=C(Br)Cn1c(CCC)nc2ccccc21	n	n	n	10µM	n	n
COc1cc(/C=N/Nc2nc(=O)[nH]nc2C)ccc1O	36.8	70.5	u	u	x	x
CCCC1=Nc2cc(C(=O)NCCCOCC)ccc2Sc2ccccc21	n	n	u	13µM	n	1.6µM
Cc1nc(SCC(=O)Nc2ccccn2)n[nH]1	n	n	n	n	n	n
Cc1nc2ccn(Cc3ccccc3)c(=O)c2cc1C(=O)NCc1ccccc1F	x	x	x	x	n	x
CCOc1cc([N+](=O)[O-])cc(/C=N/NC(=O)c2c(-c3ccccc3)noc2C)c1O	n	n	n	13µM	n	n
CCn1cc(C(=O)N[C@H](C(=O)NCCCO)C(C)C)c(=O)c2cc3c(cc21)OCO3	n	n	n	n	x	x
O=C(Nn1cnnc1)c1ccccc1Cl	n	n	n	8.3µM	n	n
CCN(CC)c1ccc(NC(=O)CN2CCN(CC(=O)Nc3ccccc3OC)CC2)cc1	n	n	n	n	n	x
COc1ccc(OC)c2sc(NC(=O)c3ccc(Br)s3)nc12	n	n	n	n	x	x
Cc1nn(C(=O)c2cccs2)c(N)c1-c1ccccc1	35	68	n	n	n	u
CCNC(=S)N/N=C(\C)c1ccco1	n	n	n	u	x	x
Cc1ccc(-c2oc3ccccc3c(=O)c2OCC(=O)O)cc1	n	n	n	n[5.75 µM]	n	n
CN(C(=O)C1CCC(CNS(=O)(=O)c2cccc3cccnc23)CC1)C1CCCCC1 (stereo unspecified)	n	n	u	u	u	u
CCOc1ccc(NC(=O)CN2C(=O)C3CCCN3C2=O)cc1 (stereo unspecified)	15	+	n	u	x	x
Cc1cccc(CSc2cn(CC(=O)N3CCOCC3)c3ccccc23)c1	42.5	63.7	n	n	n	u
C=CCn1c(SCC(=O)NCC2CCCO2)nc2scc(-c3ccc(OC)cc3)c2c1=O (stereo unspecified)	n	n	n	5.2µM	n	u
O=C(Nc1ccc2c(c1)OCO2)c1cncc(Br)c1	32.1	65.5	n	u	n	n
COc1ccc(CN2CCC(Oc3cc(C(=O)NC4CC4)ccc3OC)CC2)c(O)c1	n	n	2.3µM	n	x	x
NS(=O)(=O)c1ccc(N/N=C/c2cn(-c3ccccc3)nc2-c2cccs2)cc1	9.3	39	0.19µM	0.066µM	u	u
Cc1ccc(C(=O)O)cc1NC(=S)NC(=O)c1ccc(-c2ccccc2)cc1	31	57	n	n	n	n
COc1ccc2nc(SC)c(C#N)cc2c1	n	n	n	n	n	u
CC(C)c1ccc(NC(=O)CSc2nc3ccccc3nc2N2CCCC2)cc1	n	16.2	u	n	x	x
